# Test results as given in the supplement of paper PMC8728848.
# Only a selection was taken, and the strongest signals are over-represented in it overall.
# B1: PX14351B-bth-512-36-512 (Bacteroides thetaiotaomicron) (protein)
# chain: ASETQQWKTLEDTRSALMGVYGLTRAALADNNTHWICGDLRKGDFTVYKRSDLQAVSDNELNKPYDLLKKVSNWRRFYAVINAASVFMEKAPRTVELDRSYSEQNLKYDIAQVRALRAFAYFYMVRIWGDVPLVTYSYDNGTFPSMPRTDAQTVLSYAKAELLTAIEDLPYQYGTQTNLYYGSYGAQWQGKLFNKLSAYSVLAHICAWQGNYAEAETYSAFIIDHASEINAKYTSIADLTSETGLFYSNASVKGSRILGFNFAHNDNEATQSGHLEQLTLAYPLVQKSYPEIYISKDSLFSIFTNFDDLRFGIIDTIKYSSYYVQNLNEETPVFSKIKIIQDGSAKDNDFGVFGSSIVFTRLEDITLLRAEALCALNRSTEAVSYLNMIRTNRGLREVSFKKDFGNNRESLIAEIFEERRRELMGEGWRWYDLVRRQKLMKDNEAFLRLISSGGIYWPVSEDIITANSQIEQNEFWK
# Key:
# Test in all cases: glycan array binding signal (z-score within array); higher = stronger binding
# Conditions in all cases: glycan notation: IUPAC condensed, linker removed
# Fuc(a1-2)Gal(b1-4)Glc = molecular target: Fuc(a1-2)Gal(b1-4)Glc
# In short: (§1)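 Glycan array binding is given as a within-array Z-score, which can be read as non-binding when negative. The arrays, 3228 of them, came from the Consortium for Functional Glycomics database and were retained only where the protein sequence was available. Z-scores were averaged across arrays of the same protein sequence at different concentrations or buffers and across linkers.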
# [1] = molecular target: Fuc(a1-2)Gal(b1-4)[Fuc(a1-3)]GlcNAc(b1-3)[Neu5Ac(a2-6)Gal(b1-4)GlcNAc(b1-6)]Gal(b1-4)Glc
# In short: as §1
# [2] = molecular target: Fuc(a1-2)Gal6S(b1-4)Glc6S
# In short: as §1
# [3] = molecular target: Fuc(a1-2)[GalNAc(a1-3)]Gal(b1-4)GlcNAc(b1-2)Man(a1-3)[Fuc(a1-2)[GalNAc(a1-3)]Gal(b1-4)GlcNAc(b1-2)Man(a1-6)]Man(b1-4)GlcNAc(b1-4)GlcNAc
# In short: as §1
# [4] = molecular target: Fuc(a1-3)[Gal(b1-4)]GlcNAc(b1-3)Gal(b1-4)[Fuc(a1-3)]GlcNAc(b1-3)Gal(b1-4)[Fuc(a1-3)]GlcNAc
# In short: as §1
# [5] = molecular target: Fuc(a1-3)[GalNAc(b1-4)]GlcNAc6S
# In short: as §1
# [6] = molecular target: Gal(a1-3)Gal(b1-3)[Fuc(a1-4)]GlcNAc(b1-2)Man(a1-3)[Gal(a1-3)Gal(b1-3)[Fuc(a1-4)]GlcNAc(b1-2)Man(a1-6)]Man(b1-4)GlcNAc(b1-4)GlcNAc
# In short: as §1
# [7] = molecular target: Gal(a1-3)Gal(b1-4)GlcNAc(b1-2)Man
# In short: as §1
# [8] = molecular target: Gal(a1-3)Gal(b1-4)GlcNAc(b1-3)GalNAc
# In short: as §1
# [9] = molecular target: Gal(a1-3)Gal(b1-4)GlcNAc(b1-6)GalNAc
# In short: as §1
# Gal(b1-3)Gal = molecular target: Gal(b1-3)Gal
# In short: as §1
# Gal(b1-3)GalNAc = molecular target: Gal(b1-3)GalNAc
# In short: as §1
# [10] = molecular target: Gal(b1-3)GalNAc(a1-3)[Fuc(a1-2)]Gal(b1-4)GlcNAc
# In short: as §1
# [11] = molecular target: Gal(b1-3)GlcNAc(a1-6)Gal(b1-4)GlcNAc
# In short: as §1
# [12] = molecular target: Gal(b1-3)GlcNAc(b1-3)Gal(b1-3)GlcNAc
# In short: as §1
# [13] = molecular target: Gal(b1-3)GlcNAc(b1-3)Gal(b1-4)GlcNAc(b1-2)[Gal(b1-3)GlcNAc(b1-3)Gal(b1-4)GlcNAc(b1-6)]Man(a1-6)[Gal(b1-3)GlcNAc(b1-3)Gal(b1-4)GlcNAc(b1-2)Man(a1-3)]Man(b1-4)GlcNAc(b1-4)[Fuc(a1-6)]GlcNAc
# In short: as §1
# [14] = molecular target: Gal(b1-3)[Neu5Ac(a2-6)]GlcNAc(b1-4)Gal(b1-4)Glc
# In short: as §1
# [15] = molecular target: Gal(b1-4)GlcNAc(b1-2)Man(a1-6)[Man(a1-3)]Man(b1-4)GlcNAc(b1-4)GlcNAc
# In short: as §1
# [16] = molecular target: Gal(b1-4)GlcNAc(b1-2)[Gal(b1-4)GlcNAc(b1-6)]Man(a1-6)[Gal(b1-4)GlcNAc(b1-2)Man(a1-3)]Man(b1-4)GlcNAc(b1-4)[Fuc(a1-6)]GlcNAc
# In short: as §1
# [17] = molecular target: Gal(b1-4)GlcNAc(b1-3)Gal(b1-4)Glc
# In short: as §1
# [18] = molecular target: Gal(b1-4)GlcNAc(b1-3)Gal(b1-4)GlcNAc(b1-2)[Gal(b1-4)GlcNAc(b1-3)Gal(b1-4)GlcNAc(b1-6)]Man(a1-6)[Gal(b1-4)GlcNAc(b1-3)Gal(b1-4)GlcNAc(b1-2)Man(a1-3)]Man(b1-4)GlcNAc(b1-4)GlcNAc
# In short: as §1
# [19] = molecular target: Gal(b1-4)GlcNAc(b1-3)Gal(b1-4)GlcNAc(b1-2)[Gal(b1-4)GlcNAc(b1-3)Gal(b1-4)GlcNAc(b1-6)]Man(a1-6)[Gal(b1-4)GlcNAc(b1-3)Gal(b1-4)GlcNAc(b1-2)Man(a1-3)]Man(b1-4)GlcNAc(b1-4)[Fuc(a1-6)]GlcNAc
# In short: as §1
# [20] = molecular target: Gal(b1-4)GlcNAc(b1-3)Gal(b1-4)GlcNAc(b1-3)Gal(b1-4)GlcNAc(b1-2)Man(a1-3)[Gal(b1-4)GlcNAc(b1-3)Gal(b1-4)GlcNAc(b1-3)Gal(b1-4)GlcNAc(b1-2)Man(a1-6)]Man(b1-4)GlcNAc(b1-4)GlcNAc
# In short: as §1
# [21] = molecular target: Gal(b1-4)GlcNAc(b1-3)Gal(b1-4)GlcNAc(b1-3)Gal(b1-4)GlcNAc(b1-3)Gal(b1-4)GlcNAc(b1-3)Gal(b1-4)GlcNAc(b1-2)[Gal(b1-4)GlcNAc(b1-3)Gal(b1-4)GlcNAc(b1-3)Gal(b1-4)GlcNAc(b1-3)Gal(b1-4)GlcNAc(b1-3)Gal(b1-4)GlcNAc(b1-6)]Man(a1-6)[Gal(b1-4)GlcNAc(b1-3)Gal(b1-4)GlcNAc(b1-3)Gal(b1-4)GlcNAc(b1-3)Gal(b1-4)GlcNAc(b1-3)Gal(b1-4)GlcNAc(b1-2)Man(a1-3)]Man(b1-4)GlcNAc(b1-4)[Fuc(a1-6)]GlcNAc
# In short: as §1
# [22] = molecular target: Gal(b1-4)GlcNAc(b1-3)GalNAc
# In short: as §1
# [23] = molecular target: Gal(b1-4)GlcNAc(b1-6)[Gal(b1-4)GlcNAc(b1-3)]GalNAc
# In short: as §1
# Gal3S(b1-4)Glc = molecular target: Gal3S(b1-4)Glc
# In short: as §1
# Gal6S(b1-4)GlcNAc6S = molecular target: Gal6S(b1-4)GlcNAc6S
# In short: as §1
# GlcA(b1-3)Gal = molecular target: GlcA(b1-3)Gal
# In short: as §1
# [24] = molecular target: GlcA3S(b1-3)Gal(b1-4)GlcNAc(b1-3)Gal(b1-4)Glc
# In short: as §1
binder,measurement,setting,value
B1,glycan array binding signal (z-score),Fuc(a1-2)Gal(b1-4)Glc,-0.31
same,glycan array binding signal (z-score),[1],-0.143
same,glycan array binding signal (z-score),[2],-0.262
same,glycan array binding signal (z-score),[3],1.76
same,glycan array binding signal (z-score),[4],0.19
same,glycan array binding signal (z-score),[5],-0.185
same,glycan array binding signal (z-score),[6],17.9
same,glycan array binding signal (z-score),[7],-0.075
same,glycan array binding signal (z-score),[8],0.527
same,glycan array binding signal (z-score),[9],-0.314
same,glycan array binding signal (z-score),Gal(b1-3)Gal,-0.39
same,glycan array binding signal (z-score),Gal(b1-3)GalNAc,-0.25
same,glycan array binding signal (z-score),[10],0.364
same,glycan array binding signal (z-score),[11],0.113
same,glycan array binding signal (z-score),[12],-0.074
same,glycan array binding signal (z-score),[13],9.18
same,glycan array binding signal (z-score),[14],-0.273
same,glycan array binding signal (z-score),[15],-0.288
same,glycan array binding signal (z-score),[16],2.5
same,glycan array binding signal (z-score),[17],-0.34
same,glycan array binding signal (z-score),[18],0.755
same,glycan array binding signal (z-score),[19],2.73
same,glycan array binding signal (z-score),[20],3.44
same,glycan array binding signal (z-score),[21],2.11
same,glycan array binding signal (z-score),[22],-0.256
same,glycan array binding signal (z-score),[23],1.91
same,glycan array binding signal (z-score),Gal3S(b1-4)Glc,-0.16
same,glycan array binding signal (z-score),Gal6S(b1-4)GlcNAc6S,-0.34
same,glycan array binding signal (z-score),GlcA(b1-3)Gal,-0.428
same,glycan array binding signal (z-score),[24],-0.114
